The panel holds about 83,000 compounds, 20% with a hit somewhere; the sample as a whole holds those more often.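 Cells were grown in 96-well plates and exposed to the test compound at a single concentration for 48 hours; results are reported as percent growth, with values below 10 considered active.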 Values without a mark were called inactive. Active and inactive are the calls of the source.

The subject of the first assay is SF-268 CNS. Put plainly: NCI-60 one-dose screen, 48 h (100 = growth as untreated, 0 = no growth, -100 = all killed). As to conditions: 10 µM unless noted.
On to `CC1=C(C(=O)c2ccccc2)C(c2ccc(-n3cncn3)cc2)n2c(nc3ccccc32)N1` (stereo unspecified), for which the growth was 77.1%.

Consider `CN(C)CCCNC(=O)c1cc(NC(=O)c2cc(NC(=O)c3ccc(C#Cc4ccccc4)cc3)cn2C)cn1C`, for which the growth is 18.1%.

Take `COc1cccc(/C=C/c2nc3ccccc3c(=O)n2CC(=O)Nc2ccc(Cl)cc2)c1`: the growth is 82.3%.

A further assay relates to SF-295 CNS. Described as above. As to conditions: 10 µM unless noted.
For `COC(=O)C[C@](O)(CCCC(C)(C)O)C(=O)O[C@H]1C(OC)=C[C@@]23CCCN2CCc2cc4c(cc2[C@@H]13)OCO4`, the growth was -22.8% (active).

Regarding `COc1cc(/C=C2\C(=N)N=C(SCc3nc4ccccc4[nH]3)NC2=O)ccc1O`, the growth is 101%.

For the compound `N/C(=N\N=C\c1ccc([N+](=O)[O-])cc1)c1c(N)nc(=S)[nH]c1-c1ccc(Cl)cc1Cl`, the growth is 52.4%.

For `CC1(c2cc3cc(Cl)ccc3oc2=O)NC(=O)c2c(/C=C/C(=O)OC3CC4CCC3(C)C4(C)C)cccc2N1` (stereo unspecified), the growth is 46.1%.

For `O=C(N=Nc1c(O)[nH]c2ccc(Cl)cc12)c1ccc2nc(-c3ccccc3)[nH]c2c1`, the growth is 63.6%.

Regarding `O=C(O)c1cccc(-c2ccc(/C=N/NC(=O)c3[nH]c4ccc(Br)cc4c3-c3ccccc3)o2)c1`, the growth is 72.3%.

Take `CC1(C)CC[C@]2(C(=O)Nc3ccccc3)CC[C@]3(C)C(=CCC4[C@@]5(C)C[C@@H](O)[C@H](O)[C@@](C)(CO)C5CC[C@]43C)C2C1` (stereo partly specified): the growth is 50.4%.

With `O=c1[nH]c2ccccc2cc1CSc1cccc(Nc2nccc(-c3ccc4ccccc4c3)n2)c1`, the growth was 88%.

Turning to `Clc1cccc(N/N=C/c2c[nH]c3ccc(Br)cc23)n1`, the growth was -9.75% (active).

Regarding `CSc1ccc(NC(=O)c2ccc3nnn(/C(C#N)=C/c4ccccn4)c3c2)cc1`, the growth is -73.3% (active).

`Cc1c(C(=O)NNC(=O)c2ccc(Cl)cc2)nnn1-c1ccc(Cl)cc1`: the growth was 82.7%.

Turning to `CN(C)c1nc(NCCNS(=O)(=O)c2ccc(C(=O)/C=C/c3ccc(F)cc3)cc2)nc(Nc2ccc(F)cc2)n1`, the growth is -78.3% (active).

Regarding `CNC(=O)c1cc(Oc2ccc3nc(NC(=O)Nc4cccc(OC(F)(F)F)c4)sc3c2)ccn1`, the growth is -18.9% (active).

Regarding `CC(C)(C)OC(=O)/C=C/c1cccc2c1C(=O)NC(C)(c1cc3cc(Cl)ccc3oc1=O)N2` (stereo unspecified), the growth is 24.9%.

On to `Cc1ccc(C2CC(c3ccc(S(=O)(=O)NCCNc4nc(Nc5ccc(F)cc5)nc(N(C)C)n4)cc3)=Nc3c(N)nc(N)nc3N2)cc1` (stereo unspecified), for which the growth was 48%.

Turning to `CC1=C(C(=O)OC(C)C)C(c2cccc(O)c2)NC(=S)N1` (stereo unspecified), the growth is 96.8%.

As for `C[C@H](Nc1nc(NCCc2ccccc2)nc2ccccc12)c1ccccc1`, the growth is -95.8% (active).

Consider `COc1ccc(-c2c(Nn3cnnn3)no[n+]2[O-])cc1`, for which the growth was 51.6%.

For the compound `Cn1cc(NC(=O)c2cc(NC(=O)c3ccc(C#Cc4ccccc4)cc3)cn2C)cc1C(=O)NCCCN1CCOCC1`, the growth was -81.9% (active).

Turning to `COc1cc(NC(=O)c2cccc(C3CCc4c(cc(OC)c(OC)c4OC)O3)c2)cc(OC)c1OC` (stereo unspecified), the growth is 8.61% (active).

In the case of `COc1ccc(-c2nnc3ccc(N/N=C/c4ccc(C)cc4)nn23)cc1`, the growth is 56.9%.

For the compound `Cc1ccc(-n2c(-c3cc4ccccc4nc3Cl)noc2=O)cc1`, the growth was 76.1%.

As to `CC(=O)Oc1ccccc1C(=O)[Se]CC(=O)Nc1cccc(C(F)(F)F)c1`, the growth was -76.8% (active).

`N#Cc1c(-c2ccccc2Cl)cc(-c2ccc3ccccc3c2)[nH]c1=O`: the growth is 1.62% (active).

`CCCCNC(=S)Nc1ccc(OCc2nc3ccccc3[nH]2)cc1`: the growth was 53.7%.

In the case of `COc1ccc(-c2nc3cc(C)ccc3n2CC(=O)N=Nc2c(O)[nH]c3ccccc23)cc1`, the growth is 15.4%.

On to `COc1ccc(-c2nc3ccc(C(=O)NN4C(=O)c5ccc([N+](=O)[O-])cc5C4=O)cc3[nH]2)cc1`, for which the growth was 88.2%.

For `O=c1oc2ccccc2cc1-c1csc(N=Nc2c(O)[nH]c3ccc(Cl)cc23)n1`, the growth was 87.9%.

As for `CN(C)c1ccnc(CNCCSC2(c3ccccc3)c3ccccc3C=Cc3ccccc32)c1`, the growth was -70.5% (active).

Regarding `COc1cc2c(c(OC)c1OC)C(=O)CC(c1cccc(NC(=O)c3cc(NC(=O)[C@@H](N)CO)ccc3C)c1)O2` (stereo partly specified), the growth is 101%.

For `COc1ccc(C(=O)/C=C/c2c(F)cccc2Cl)cc1S(N)(=O)=O`, the growth is 12.7%.

Take `O=C(Nc1cccc(-n2cnc3cc(-c4ccc(O)cc4)ccc32)c1)C1CC1`: the growth is 6.04% (active).

Regarding `COc1ccc(C2(SCCNCc3cc(N(C)C)ccn3)c3ccccc3C=Cc3ccccc32)cc1`, the growth was 1.44% (active).

Regarding `N/C(=N\c1nc2ccccc2s1)NC(=O)Nc1ccccc1Br`, the growth is -31.4% (active).

As for `COc1ccc(C2=NN(c3ccccc3)C(c3ccc(OC)c(OCc4ccccc4)c3)C2)cc1OC` (stereo unspecified), the growth was 107%.

For the compound `CC1=C(C(=O)c2ccccc2)C(c2ccc(-n3cncn3)cc2)n2c(nc3ccccc32)N1` (stereo unspecified), the growth is 84%.

Take `CN(C)CCCNC(=O)c1cc(NC(=O)c2cc(NC(=O)c3ccc(C#Cc4ccccc4)cc3)cn2C)cn1C`: the growth is -91.8% (active).

As for `COc1cccc(/C=C/c2nc3ccccc3c(=O)n2CC(=O)Nc2ccc(Cl)cc2)c1`, the growth is 61.2%.
